# Data published in PubChem BioAssay AID1159580 (chemical genetic matrix, 2015).
# Values joined by “and” are separate entries in the source; they are usually repeats but may differ in a detail not shown here. Equal values may be shown once. The whole screen tested about 5,500 compounds, of which about 2,000 (36%) were called active. Another 18% or so got no clear call; they are omitted. Some of the results follow. A number with no mark means an inactive call. Rule as the data show it: active = normalized growth mostly below about 0.91 (no sharp cut-off); inconclusive = no clear call, values can overlap the other calls; inactive = mostly above about 0.92.
# Assay: chemical genetic growth profiling, strain panel (AID 1159580);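 also: tested at 20 µM; growth read once vehicle control cultures reached saturation at 30 °C; 1 = growth at the plate median or of vehicle wells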
# Conditions: S. cerevisiae deletion strains, growth OD
smiles,measurement,setting,value
O=C(O)c1cc(O)c2c(c1)[C@@H]([C@H]1c3cc(C(=O)O)cc(O)c3C(=O)c3c(O[C@H]4O[C@H](CO)[C@@H](O)[C@H](O)[C@H]4O)cccc31)c1cccc(O[C@H]3O[C@H](CO)[C@@H](O)[C@H](O)[C@H]3O)c1C2=O,normalized growth,"locus YAL013W, strain DEP1, stronger effect = lower value",1.02
same,normalized growth,"locus YAL021C, strain ccr4, stronger effect = lower value",0.983
same,normalized growth,"locus YAL026C, strain drs2, stronger effect = lower value",1.01
same,normalized growth,"locus YAL030W, strain snc1, stronger effect = lower value",1.02
same,normalized growth,"locus YBL061C, strain skt5, stronger effect = lower value",1.01
same,normalized growth,"locus YBR009C, strain hhf1, stronger effect = lower value",1.04
same,normalized growth,"locus YBR021W, strain FUR4, stronger effect = lower value",1.02
same,normalized growth,"locus YBR023C, strain chs3, stronger effect = lower value",1.02
same,normalized growth,"locus YBR171W, strain sec66, stronger effect = lower value",1.02
same,normalized growth,"locus YBR229C, strain ROT2, stronger effect = lower value",1.01
same,normalized growth,"locus YBR231C, strain swc5, stronger effect = lower value",1.02
same,normalized growth,"locus YBR279W, strain paf1, stronger effect = lower value",1.01
same,normalized growth,"locus YCL011C, strain gbp2, stronger effect = lower value",1.02
same,normalized growth,"locus YCL016C, strain dcc1, stronger effect = lower value",1.02
same,normalized growth,"locus YCL029C, strain bik1, stronger effect = lower value",1
same,normalized growth,"locus YCL061C, strain MRC1, stronger effect = lower value",0.987
same,normalized growth,"locus YCL069W, strain vba3, stronger effect = lower value",1.01
same,normalized growth,"locus YCR088W, strain abp1, stronger effect = lower value",1.02
same,normalized growth,"locus YDL005C, strain med2, stronger effect = lower value",1
same,normalized growth,"locus YDL035C, strain GPR1, stronger effect = lower value",1.02
same,normalized growth,"locus YDL040C, strain nat1, stronger effect = lower value",1.04
same,normalized growth,"locus YDL074C, strain BRE1, stronger effect = lower value",1.04
same,normalized growth,"locus YDL101C, strain DUN1, stronger effect = lower value",1.01
same,normalized growth,"locus YDL134C, strain PPH21, stronger effect = lower value",1.01
same,normalized growth,"locus YDL185W, strain tfp1, stronger effect = lower value",1.01
same,normalized growth,"locus YDL192W, strain arf1, stronger effect = lower value",0.995
same,normalized growth,"locus YDR001C, strain nth1, stronger effect = lower value",1.04
same,normalized growth,"locus YDR069C, strain doa4, stronger effect = lower value",1.01
same,normalized growth,"locus YDR101C, strain arx1, stronger effect = lower value",0.98
same,normalized growth,"locus YDR137W, strain rgp1, stronger effect = lower value",0.953
same,normalized growth,"locus YDR150W, strain NUM1, stronger effect = lower value",1.02
same,normalized growth,"locus YDR159W, strain sac3, stronger effect = lower value",1.02
same,normalized growth,"locus YDR162C, strain NBP2, stronger effect = lower value",1.02
same,normalized growth,"locus YDR195W, strain ref2",1.17 [resistant] (active)
same,normalized growth,"locus YDR297W, strain sur2, stronger effect = lower value",1.02
same,normalized growth,"locus YDR318W, strain mcm21, stronger effect = lower value",1.01
same,normalized growth,"locus YDR334W, strain swr1, stronger effect = lower value",1.05
same,normalized growth,"locus YDR335W, strain msn5, stronger effect = lower value",1.02
same,normalized growth,"locus YDR388W, stronger effect = lower value",1
same,normalized growth,"locus YDR392W, strain spt3, stronger effect = lower value",0.93
same,normalized growth,"locus YDR502C, strain sam2, stronger effect = lower value",0.995
same,normalized growth,"locus YEL003W, strain gim4, stronger effect = lower value",1.02
same,normalized growth,"locus YEL037C, strain rad23, stronger effect = lower value",1.09 [resistant] (active)
same,normalized growth,"locus YEL061C, strain CIN8 (second series), stronger effect = lower value",1.05
same,normalized growth,"locus YEL061C, strain CIN8, stronger effect = lower value",1.01
same,normalized growth,"locus YER015W, strain faa2, stronger effect = lower value",1.01
same,normalized growth,"locus YER016W, strain bim1, stronger effect = lower value",1.02
same,normalized growth,"locus YER110C, stronger effect = lower value",1
same,normalized growth,"locus YER155C, strain BEM2 (second series), stronger effect = lower value",1.01
same,normalized growth,"locus YER155C, strain BEM2, stronger effect = lower value",1.01
same,normalized growth,"locus YER167W, strain BCK2, stronger effect = lower value",1.01
same,normalized growth,"locus YFR010W, strain ubp6, stronger effect = lower value",1.02
same,normalized growth,"locus YGL078C, strain dbp3, stronger effect = lower value",0.993
same,normalized growth,"locus YGL086W, strain mad1, stronger effect = lower value",1
same,normalized growth,"locus YGL167C, strain pmr1, stronger effect = lower value",1.03
same,normalized growth,"locus YGL173C, strain kem1, stronger effect = lower value",1.02
same,normalized growth,"locus YGL227W, strain vid30, stronger effect = lower value",1.05
same,normalized growth,"locus YGL240W, strain doc1, stronger effect = lower value",0.989
same,normalized growth,"locus YGL248W, strain PDE1, stronger effect = lower value",1.02
same,normalized growth,"locus YGL253W, strain hxk2, stronger effect = lower value",1.02
same,normalized growth,"locus YGR135W, strain pre9, stronger effect = lower value",1.01
same,normalized growth,"locus YGR252W, strain gcn5, stronger effect = lower value",0.949
same,normalized growth,"locus YHR013C, strain ard1, stronger effect = lower value",1.06
same,normalized growth,"locus YHR027C, strain rpn1, stronger effect = lower value",1.05
same,normalized growth,"locus YHR030C, strain SLT2, stronger effect = lower value",1.01 and 0.986
same,normalized growth,"locus YHR079C, strain IRE1 (second series), stronger effect = lower value",1
same,normalized growth,"locus YHR079C, strain IRE1, stronger effect = lower value",0.981
same,normalized growth,"locus YHR094C, strain hxt1, stronger effect = lower value",0.999
same,normalized growth,"locus YHR129C, strain ARP1, stronger effect = lower value",1.01
same,normalized growth,"locus YHR142W, strain chs7, stronger effect = lower value",1.09
same,normalized growth,"locus YHR200W, strain rpn10, stronger effect = lower value",0.991
same,normalized growth,"locus YIL066C, strain RNR3, stronger effect = lower value",1.02
same,normalized growth,"locus YIL073C, strain SPO22, stronger effect = lower value",1.06
same,normalized growth,"locus YIL125W, strain kgd1, stronger effect = lower value",1
same,normalized growth,"locus YIR030C, strain dcg1, stronger effect = lower value",0.999
same,normalized growth,"locus YJL092W, strain hpr5, stronger effect = lower value",1.01
same,normalized growth,"locus YJL095W, strain BCK1 (second series), stronger effect = lower value",1.12 [resistant] (active)
same,normalized growth,"locus YJL095W, strain BCK1, stronger effect = lower value",1.03 and 0.978
same,normalized growth,"locus YJL129C, strain trk1, stronger effect = lower value",1.04
same,normalized growth,"locus YJL134W, strain LCB3, stronger effect = lower value",1.02
same,normalized growth,"locus YJL154C, strain vps35, stronger effect = lower value",1.02
same,normalized growth,"locus YJL164C, strain tpk1, stronger effect = lower value",1
same,normalized growth,"locus YJL166W, strain qcr8, stronger effect = lower value",0.958
same,normalized growth,"locus YJL168C, strain set2, stronger effect = lower value",1.02
same,normalized growth,"locus YJL187C, strain SWE1 (second series), stronger effect = lower value",1.02
same,normalized growth,"locus YJL187C, strain SWE1, stronger effect = lower value",1.01
same,normalized growth,"locus YJR043C, strain POL32, stronger effect = lower value",1
same,normalized growth,"locus YJR066W, strain TOR1, stronger effect = lower value",0.934
same,normalized growth,"locus YKL009W, strain mrt4, stronger effect = lower value",1.11
same,normalized growth,"locus YKL068W, stronger effect = lower value",1.01
same,normalized growth,"locus YKL085W, strain MDH1 (second series), stronger effect = lower value",1.03
same,normalized growth,"locus YKL085W, strain MDH1, stronger effect = lower value",1.03
same,normalized growth,"locus YKL160W, strain elf1, stronger effect = lower value",0.993
same,normalized growth,"locus YKR001C, strain vps1, stronger effect = lower value",1.02
same,normalized growth,"locus YKR026C, strain gcn3, stronger effect = lower value",1.02
same,normalized growth,"locus YLL001W, strain dnm1, stronger effect = lower value",1.02
same,normalized growth,"locus YLL026W, stronger effect = lower value",1.02
same,normalized growth,"locus YLL041C, strain sdh2, stronger effect = lower value",1.01
same,normalized growth,"locus YLR027C, strain aat2, stronger effect = lower value",1.02
same,normalized growth,"locus YLR039C, strain RIC1, stronger effect = lower value",1.03
same,normalized growth,"locus YLR058C, strain SHM2, stronger effect = lower value",1.01
same,normalized growth,"locus YLR102C, strain apc9, stronger effect = lower value",1
same,normalized growth,"locus YLR113W, strain HOG1, stronger effect = lower value",1.01
same,normalized growth,"locus YLR221C, strain rsa3, stronger effect = lower value",0.986
same,normalized growth,"locus YLR258W, strain gsy2, stronger effect = lower value",0.99
same,normalized growth,"locus YLR262C, strain YPT6 (second series), stronger effect = lower value",0.979
same,normalized growth,"locus YLR262C, strain YPT6, stronger effect = lower value",1.1
same,normalized growth,"locus YLR268W, strain sec22, stronger effect = lower value",0.998
same,normalized growth,"locus YLR320W, strain mms22, stronger effect = lower value",1.03
same,normalized growth,"locus YLR330W, strain CHS5, stronger effect = lower value",1.01
same,normalized growth,"locus YLR342W, strain FKS1 (second series), stronger effect = lower value",0.985
same,normalized growth,"locus YLR342W, strain FKS1, stronger effect = lower value",1.04
same,normalized growth,"locus YLR357W, strain rsc2, stronger effect = lower value",1.28 [resistant] (active)
same,normalized growth,"locus YLR370C, strain arc18, stronger effect = lower value",1
same,normalized growth,"locus YLR371W, strain rom2, stronger effect = lower value",0.999
same,normalized growth,"locus YLR384C, strain iki3, stronger effect = lower value",1.02
same,normalized growth,"locus YLR418C, strain cdc73, stronger effect = lower value",0.993
same,normalized growth,"locus YML016C, strain PPZ1, stronger effect = lower value",1.01
same,normalized growth,"locus YML032C, strain rad52, stronger effect = lower value",0.998
same,normalized growth,"locus YML120C, strain ndi1, stronger effect = lower value",1.01
same,normalized growth,"locus YML124C, strain tub3, stronger effect = lower value",0.997
same,normalized growth,"locus YMR058W, strain fet3, stronger effect = lower value",1.03
same,normalized growth,"locus YMR078C, strain ctf18, stronger effect = lower value",1
same,normalized growth,"locus YMR125W, strain sto1, stronger effect = lower value",1.02
same,normalized growth,"locus YMR129W, stronger effect = lower value",1.04
same,normalized growth,"locus YMR205C, strain PFK2, stronger effect = lower value",0.958
same,normalized growth,"locus YMR223W, strain ubp8, stronger effect = lower value",0.997
same,normalized growth,"locus YMR231W, strain pep5, stronger effect = lower value",1.01
same,normalized growth,"locus YMR307W, strain GAS1, stronger effect = lower value",1
same,normalized growth,"locus YNL067W, strain RPL9B, stronger effect = lower value",1.01
same,normalized growth,"locus YNL071W, strain lat1, stronger effect = lower value",1.03
same,normalized growth,"locus YNL128W, strain TEP1, stronger effect = lower value",1.05
same,normalized growth,"locus YNL153C, strain GIM3, stronger effect = lower value",1
same,normalized growth,"locus YNL183C, strain NPR1, stronger effect = lower value",0.937
same,normalized growth,"locus YNL209W, strain ssb2, stronger effect = lower value",1.01
same,normalized growth,"locus YNL233W, strain BNI4, stronger effect = lower value",1.01
same,normalized growth,"locus YNL248C, strain rpa49, stronger effect = lower value",1
same,normalized growth,"locus YNL250W, strain rad50, stronger effect = lower value",1.02
same,normalized growth,"locus YNL271C, strain bni1, stronger effect = lower value",1
same,normalized growth,"locus YNL298W, strain CLA4, stronger effect = lower value",0.993
same,normalized growth,"locus YNL307C, strain MCK1, stronger effect = lower value",1.01
same,normalized growth,"locus YNL322C, strain KRE1 (second series), stronger effect = lower value",1.02
same,normalized growth,"locus YNR049C, strain mso1, stronger effect = lower value",1.05
same,normalized growth,"locus YNR052C, strain pop2, stronger effect = lower value",0.978
same,normalized growth,"locus YOL006C, strain TOP1, stronger effect = lower value",1.04
same,normalized growth,"locus YOL012C, strain htz1",0.926
same,normalized growth,"locus YOL147C, strain pex11, stronger effect = lower value",1
same,normalized growth,"locus YOR001W, strain rrp6, stronger effect = lower value",1.04
same,normalized growth,"locus YOR061W, strain CKA2, stronger effect = lower value",1.02
same,normalized growth,"locus YOR069W, strain VPS5, stronger effect = lower value",1.02
same,normalized growth,"locus YOR070C, strain gyp1, stronger effect = lower value",1.08 [resistant] (active)
same,normalized growth,"locus YOR080W, strain dia2, stronger effect = lower value",1.13 [resistant] (active)
same,normalized growth,"locus YOR083W, strain WHI5, stronger effect = lower value",0.957
same,normalized growth,"locus YOR106W, strain vam3, stronger effect = lower value",0.979
same,normalized growth,"locus YOR136W, strain idh2, stronger effect = lower value",1.01
same,normalized growth,"locus YOR144C, strain elg1, stronger effect = lower value",1.01
same,normalized growth,"locus YOR184W, strain ser1, stronger effect = lower value",1.02
same,normalized growth,"locus YOR231W, strain MKK1, stronger effect = lower value",0.988
same,normalized growth,"locus YOR265W, strain rbl2, stronger effect = lower value",1.01
same,normalized growth,"locus YOR270C, strain vph1, stronger effect = lower value",1.05
same,normalized growth,"locus YOR290C, strain snf2, stronger effect = lower value",0.997
same,normalized growth,"locus YOR316C, strain cot1, stronger effect = lower value",1
same,normalized growth,"locus YPL051W, strain arl3, stronger effect = lower value",0.995
same,normalized growth,"locus YPL055C, strain LGE1, stronger effect = lower value",1.01
same,normalized growth,"locus YPL078C, strain atp4, stronger effect = lower value",0.979
same,normalized growth,"locus YPL106C, strain sse1, stronger effect = lower value",0.977
same,normalized growth,"locus YPL240C, strain hsp82, stronger effect = lower value",0.993
same,normalized growth,"locus YPL241C, strain CIN2, stronger effect = lower value",1.02
same,normalized growth,"locus YPL256C, strain CLN2, stronger effect = lower value",1.03
same,normalized growth,"locus YPR119W, strain clb2, stronger effect = lower value",1
same,normalized growth,"locus YPR141C, strain kar3, stronger effect = lower value",1
same,normalized growth,"locus YPR163C, strain tif3, stronger effect = lower value",1.01
same,normalized growth,"locus YPR167C, strain met16, stronger effect = lower value",0.99
same,normalized growth,"strain wtn01, stronger effect = lower value",1.01
